Experimental findings from PubChem BioAssay AID651899 (Broad Institute, 2012) are described below.

Each structure is given as a SMILES string. Potency and affinity values are given separately. Active and inactive are the calls of the source. Entries that show only a call come without a potency. No rule for the calls is given here.

The nature of this assay: HEK293 cell viability loss – plate reader, cherry-pick, cytotoxicity control, dose response (AID 651899).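 Also: cells exposed to compound for 48 hours.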 The following applies: series mostly up to 26 µM.

Take `Fc1ccc(-c2ccc3c(c2)C2CC3CCN2)cc1` (stereo not drawn): the molecule was classed as inactive. As for `CC(=O)O[C@]1(C(C)=O)CC[C@H]2[C@@H]3C=C(C)C4=CC(=O)CC[C@]4(C)[C@H]3CC[C@@]21C`, the entry is “inactive”. For the molecule `Cc1cccc(-c2nnc(SCC#N)n2-c2ccccc2)c1`, the outcome was inactive. The result for `CC(=O)c1ccc(C(=O)N2CCCC(Nc3ccccc3)C2)s1` (stereo not drawn) reads “inactive”; that for `Cn1nnc2cc(C(=O)N3CCC(c4ccccc4)C3)ccc21` (stereo not drawn), “inactive”.

In the case of `CCCN1CCN(C(=O)C2CCN(c3nnc(C)c4c(C)n(-c5ccc(C)cc5)nc34)CC2)CC1`, the outcome was inactive. Consider `CNC(=O)C[C@H]1CC[C@@H]2[C@H](COC[C@@H](O)CN2C(=O)Nc2ccc(Cl)c(Cl)c2)O1`, for which the molecule was classed as inactive. Turning to `CCC(=O)N1CC[C@@H]2[C@H]1c1cc(-c3cccc(F)c3)ccc1N(C)[C@H]2CO`, the call was inactive. As for `C/C=C/c1ccc2c(c1)O[C@@H](CN(C)C(=O)Nc1ccc(OC)cc1)[C@@H](C)CN([C@@H](C)CO)S2(=O)=O`, the entry is “inactive”; as for `O=C(CSc1nc2c(c(=O)n1-c1ccc(Cl)cc1)SCC2)N1CCOCC1`, “inactive”.

As for `O=C(C[C@H]1C[C@H]2c3cc(NC(=O)c4cccnc4)ccc3O[C@H]2[C@H](CO)O1)NCc1ccccn1`, the molecule was called inactive.

For `Cc1nc2nc(SCC(=O)N3CCOCC3)nn2c(C)c1Cc1ccccc1`, the molecule was classed as inactive. As for `O=C(C[C@@H]1C[C@@H]2c3cc(NC(=O)c4cccnc4)ccc3O[C@@H]2[C@@H](CO)O1)NCCc1ccccc1`, the entry is “inactive”; as for `Nn1c(SCCOc2ccccc2)nnc1-c1cccnc1`, “inactive”; as for `COc1ccc(NC(=O)c2ccc(Cl)nc2)cc1S(=O)(=O)N1CCOCC1`, “inactive”.

On to `CC1=C(C#N)C(c2cccnc2)C2=C(CC(c3ccc(Cl)cc3)CC2=O)N1` (stereo not drawn), for which the outcome was inactive. The result for `COc1ccc(Cn2ccc(=O)c(Cc3c(Cl)cccc3Cl)c2C)cc1` reads “inactive”.

As to `Clc1ccc(CSc2nnc(-c3cccnc3)o2)cc1`, the molecule was classed as inactive. In the case of `CCn1c(=O)c(=O)n(CC)c2cc(S(=O)(=O)Nc3cc(C)ccc3C)ccc21`, the molecule was called inactive. As for `CC(C)(C)c1cc(C(=O)Nc2cccnc2)cc(C(=O)Nc2cccnc2)c1`, the entry is “inactive”; as for `COc1ccc(C2c3c(-c4cc(Cl)c(C)cc4O)n[nH]c3C(=O)N2Cc2cccnc2)cc1OC` (stereo not drawn), “inactive”. As for `O=C(c1ccncc1)N1CC[C@@H]2[C@H](CO)Nc3ccc(Br)cc3[C@@H]21`, the entry is “inactive”; as for `Cc1ccc(/C=C(\CCC(=O)O)c2nc3ccccc3s2)cc1[N+](=O)[O-]`, “inactive”; as for `O=C(C[n+]1cc(-c2ccc(Cl)cc2)n2c1CCC2)N1c2ccccc2Sc2ccccc21`, “inactive”. As for `CCOC(=O)c1c(C)[n+](-c2ccc(C)cc2)c(CC)c2cc(OC)c(OC)cc12`, the entry is “inactive”; as for `Cc1ccccc1S(=O)(=O)NCC[C@H]1CC[C@@H](NC(=O)Nc2cccc(F)c2)[C@H](CO)O1`, “inactive”.

For the molecule `O=C(CSc1nc2cc(C(=O)O)ccc2c(=O)n1-c1ccc(F)cc1)Nc1ccc(F)c(F)c1F`, the outcome was inactive. Turning to `COc1cccc(NC(=O)N2C[C@H](O)COC[C@@H]3O[C@@H](CC(=O)N(C)C)CC[C@H]32)c1`, the molecule was called inactive.

Turning to `O=C(c1ccccc1F)N1CC[C@@H]2[C@H](CO)Nc3ccc(Br)cc3[C@@H]21`, the result was inactive. The result for `Nc1cc(C(=O)O)ccc1Nc1ccccc1` reads “inactive”; that for `O=C(Nc1ccc(N2CCOCC2)c(Cl)c1)c1cccnc1`, “inactive”; that for `CCc1nn(CCCC(=O)N(C)Cc2ccccc2)c(=O)c2cc3occc3n12`, “inactive”.

As for `O=C(COc1ccc2ccc(=O)oc2c1)N1CCN(c2ccc(F)cc2)CC1`, the molecule was classed as inactive.

Regarding `O=C(Nc1cccnc1)c1ccc(Cl)c(Cl)c1`, the molecule was classed as inactive. Turning to `COC(=O)C1C(=O)C=C(Nc2ccc(F)cc2)CC1c1ccc(OC)cc1` (stereo not drawn), the molecule was called inactive. As for `C=C(C)CSc1nc(N)c2c3c(sc2n1)CCC3`, the entry is “inactive”; as for `O=C(O)CN1C(=O)/C(=C\c2cc(Br)ccc2OCc2ccc([N+](=O)[O-])cc2)SC1=S`, “inactive”. On to `O=C(Nc1ccc2snnc2c1)N1CCN(c2ccccc2)CC1`, for which the outcome was inactive. As for `C[C@@H]1CN([C@H](C)CO)C(=O)c2cc(C#Cc3cccnc3)cnc2O[C@H]1CN(C)S(C)(=O)=O`, the entry is “inactive”; as for `COc1cc(-c2n[nH]c(=S)n2Cc2ccccc2)cc(OC)c1OC`, “inactive”; as for `COc1ccc(-c2ccc3c(c2)C2CC3CCN2)cc1` (stereo not drawn), “inactive”.

Take `O=C(Cc1ccccc1)N1CC[C@@H]2[C@H]1c1cc(Br)ccc1N[C@@H]2CO`: the molecule was classed as inactive. The result for `COc1ccccc1S(=O)(=O)N1CC[C@@H]2[C@H](CO)Nc3ccc(-c4cccc(C#N)c4)cc3[C@@H]21` reads “inactive”.
